From PubChem BioAssay
Unmarked numbers belong to inactive results. The rule behind the calls is not given here.

The compounds below were run on Aerobactin synthetase IucA (Klebsiella pneumoniae hvKP1) (assay: Biochemical IucA enzyme inhibition primary screen of the Spectrum library (AID 1346200;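 note: 100% = wells without compound and 0% = wells lacking enzyme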)). Settings: malachite green pyrophosphate, A620, at 8 µM, active compounds read low.
`CC[C@H]1OC(=O)[C@H](C)[C@@H](O[C@H]2C[C@@](C)(OC)[C@@H](O)[C@H](C)O2)[C@H](C)[C@@H](O[C@@H]2O[C@H](C)C[C@H](N(C)C)[C@H]2O)[C@](C)(O)C[C@@H](C)/C(=N\OCOCCOC)[C@H](C)[C@@H](O)[C@]1(C)O` was tested, and the activity remaining was 118%. `CC(=O)[C@H]1CCC2C3CC=C4C[C@@H](OC(=O)CCC(=O)O)CC[C@]4(C)C3CC[C@@]21C` (stereo not given in full) gave an activity remaining of 117%. Work on `CC(=O)O[C@@H]1CC2C(C)(C)C(=O)CC[C@]2(C)C2CC[C@@]3(C)[C@H](c4ccoc4)OC(=O)C4OC43[C@@]21C` (stereo not given in full) yielded an activity remaining of 110%. `Cc1cc(O)c(C=O)c2c1C(=O)Oc1c(C)c(O)c3c(c1O2)C(O)OC3=O` (stereo not given) showed an activity remaining of 113%. `Nc1nc(N)c2nc(-c3ccccc3)c(N)nc2n1` gave an activity remaining of 114%. With `CN/C(=C\[N+](=O)[O-])NCCSCc1ccc(CN(C)C)o1` the activity remaining was 91.1%. For `CC(C)CCCC(C)[C@H]1CCC2C3CC=C4CC(=O)CC[C@]4(C)C3CC[C@@]21C` (stereo not given in full), the activity remaining was 113%. Compound `C=C1C(C2(C)C=CC(=O)C(C)(C)C2CC(=O)OC)CC[C@@]2(C)[C@H](c3ccoc3)OC(=O)C3OC132` (stereo not given in full) has an activity remaining of 105%. For `COc1ccc(C2CNC(=O)C2)cc1OC1CCCC1` (stereo not given), the activity remaining was 120%. `CCCC(C(=O)OCCN(CC)CC)(c1ccccc1)c1ccccc1` was tested, and the activity remaining was 105%. For `CCN(CC)CCOc1ccc(/C(=C(\Cl)c2ccccc2)c2ccccc2)cc1`, the activity remaining was 111%. In the case of `C[C@H]1[C@H](C)CC[C@]2(C(=O)O)CC[C@]3(C)C(=CCC4[C@@]5(C)C[C@@H](O)[C@H](O)[C@@](C)(CO)C5[C@H](O)C[C@]43C)[C@H]12` (stereo not given in full), the activity remaining is reported as 110%. For `COc1cc2c(cc1OC)C1Cc3ccc(OC)c(OC)c3CN1CC2` (stereo not given), the activity remaining was 118%. `CCCCCC/C=C\CCCCCCCc1cccc(O)c1C(=O)O` gave an activity remaining of 112%. Compound `O=C(O)c1ccccc1O` has an activity remaining of 121%. `Cn1cnc2c1c(=O)[nH]c(=O)n2C` was tested, and the activity remaining was 126%. For `CC1(C)S[C@@H]2[C@H](NC(=O)C(C(=O)O)c3ccccc3)C(=O)N2[C@H]1C(=O)O` (stereo not given in full), the activity remaining was 114%. Work on `CC(C)CCCC(C)C1CCC2C3=CC[C@H]4C[C@@H](O)CC[C@]4(C)C3CC[C@@]21C` (stereo not given in full) yielded an activity remaining of 114%. Compound `CS(=O)(=O)c1ccc(C2=C(c3ccccc3)C(=O)OC2)cc1` has an activity remaining of 87.7%. `COc1ccc(C(=O)CC(=O)c2ccc(C(C)(C)C)cc2)cc1` was tested, and the activity remaining was 104%. `O=c1c(O)c(-c2ccccc2)oc2cc(O)ccc12` showed an activity remaining of 100%. `NC(Cc1ccc(Cl)cc1)C(=O)O` (stereo not given) was tested, and the activity remaining was 108%. Compound `OC(c1cc(C(F)(F)F)nc2c(C(F)(F)F)cccc12)C1CCCCN1` (stereo not given) has an activity remaining of 120%. `C[C@H]1c2cccc(O)c2C(O)=C2C(=O)[C@]3(O)C(O)=C(C(N)=O)C(=O)[C@@H](N(C)C)[C@@H]3[C@@H](O)[C@@H]21` showed an activity remaining of 93.8%. `OCCN1CCN(CCCN2c3ccccc3Sc3ccc(Cl)cc32)CC1` was tested, and the activity remaining was 121%. With `CCCCc1oc2ccccc2c1C(=O)c1cc(I)c(OCCN(CC)CC)c(I)c1` the activity remaining was 123%. `C1N2CN3CN1CN(C2)C3` gave an activity remaining of 104%. For `CC(=O)OC[C@@]1(O)C[C@@]23CCC4c5ccoc5CC[C@]4(C)C2CC[C@@H]1C3` (stereo not given in full), the activity remaining was 119%. With `COC1C(O)C(O[C@H]2CC[C@]3(C=O)C4C(CC[C@]3(O)C2)[C@@]2(O)CC[C@H](C3=CC(=O)OC3)[C@@]2(C)C[C@H]4OC(C)=O)OC(C)C1OC(C)=O` (stereo not given in full) the activity remaining was 122%. `CC(=O)[C@@]1(O)CCC2C3C=C(Cl)C4=CC(=O)[C@@H]5CC5[C@]4(C)C3CC[C@@]21C` (stereo not given in full) was tested, and the activity remaining was 105%. Compound `C#CCCCCCCCCCCCC(=O)CC(O)COC(C)=O` (stereo not given) has an activity remaining of 122%. Compound `COc1ccc2c(c1)OCC(Cc1ccc(OC)c(OC)c1)C2=O` (stereo not given) has an activity remaining of 95.4%. `O=C(Nc1ccc([N+](=O)[O-])cc1Cl)c1cc(Cl)ccc1O` showed an activity remaining of 93.6%. `CC1(C)S[C@@H]2[C@H](NC(=O)[C@@H](N)c3ccc(O)cc3)C(=O)N2[C@H]1C(=O)O` showed an activity remaining of 99.8%. Work on `CC(=O)NC(C(=O)O)C(C)(C)SN=O` (stereo not given) yielded an activity remaining of 97%. Compound `C[n+]1cccc(C(=O)[O-])c1` has an activity remaining of 92.7%. In the case of `C[C@@H](N)CO`, the activity remaining is reported as 106%. In the case of `C=C1c2cccc(O)c2C(O)=C2C(=O)[C@]3(O)C(O)=C(C(N)=O)C(=O)[C@@H](N(C)C)[C@@H]3[C@@H](O)[C@H]12`, the activity remaining is reported as 111%. In the case of `CC(=O)OCC(=O)[C@@]1(O)CCC2C3CCC4=CC(=O)C=CC4(C)C3[C@@H](O)C[C@@]21C` (stereo not given in full), the activity remaining is reported as 81.1%. Work on `CC1=C(/C=C/C(C)=C/C=C/C(C)=C/C=C/C=C(C)/C=C/C=C(C)/C=C/C2=C(C)C(=O)C(O)CC2(C)C)C(C)(C)CC(O)C1=O` (stereo not given) yielded an activity remaining of 109%.
